Assay results published in PubChem BioAssay (Tox21).
Results filed as inconclusive are left out. Activity calls are given as the source filed them. Unless noted, calls follow the shape of the full dose curve.

Columns and labels:
[1] = Nuclear factor erythroid 2-related factor 2/antioxidant responsive element (Nrf2/ARE) small molecule agonists: qHTS cell viability counter screen in human keratinocytes (AID 1919968; active = well fitted curve in the direction sought with a large enough effect in the repeat runs; an effect the other way counts as inactive or inconclusive; also: nearly all actives have a fitted effect of over 55% in size; also: potency is read from the fitted curve at half-maximal effect)
Procedure, shortened: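 Cytotoxicity was multiplexed with the Nrf2/ARE luciferase assay in the same wells. Stably transfected HaCaT keratinocytes were treated with test compounds for 23 h at 37 C. Cell viability was then measured by CellTiter-Fluor fluorescence.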

[2] = Nuclear factor erythroid 2-related factor 2/antioxidant responsive element (Nrf2/ARE) small molecule agonists: luciferase reporter gene qHTS assay in human keratinocytes (AID 1919969); also: nearly all actives have a fitted effect of over 35% in size; also: potency is read from the fitted curve at half-maximal effect
[3] = molecular target: KiSS-1 receptor (Homo sapiens) (UniProt Q969F8); assay: Human kisspeptin (KISS1R) small molecule agonists, calcium flux assay in KISS1R-HEK293 cells (AID 1920064; active = well fitted curve in the direction sought with a large enough effect in the repeat runs; an effect the other way counts as inactive or inconclusive)
Sequence of KiSS-1 receptor (Homo sapiens) (Q969F8 whole entry, looked up): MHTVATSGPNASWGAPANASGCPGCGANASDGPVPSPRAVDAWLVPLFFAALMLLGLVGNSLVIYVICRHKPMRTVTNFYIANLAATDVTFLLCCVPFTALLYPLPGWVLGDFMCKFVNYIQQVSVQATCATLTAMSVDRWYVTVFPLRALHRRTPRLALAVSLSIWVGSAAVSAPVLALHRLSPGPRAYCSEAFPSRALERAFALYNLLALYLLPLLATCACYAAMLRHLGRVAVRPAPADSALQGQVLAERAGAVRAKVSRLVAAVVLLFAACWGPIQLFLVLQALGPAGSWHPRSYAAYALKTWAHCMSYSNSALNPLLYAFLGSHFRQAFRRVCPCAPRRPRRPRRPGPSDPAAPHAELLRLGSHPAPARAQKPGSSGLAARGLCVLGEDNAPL
Procedure, shortened: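 Agonist activity is monitored as intracellular calcium rise in engineered HEK293 cells carrying human KISS1R. Cells are dye-loaded for 1 h at 37 C before compound addition, and fluorescence is recorded for 3 min.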

[4] = G protein-coupled receptor (GPCR) small molecule agonists, calcium flux assay: HEK293 wild type cell line counter screen (AID 1920065)
Procedure, shortened: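 Seed cells, incubate 18 h (37 C, 5% CO2); add calcium dye, 1 h at 37 C; pin-transfer compounds, ATP control or DMSO; read fluorescence 480/540 nm each second for 3 min.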

[5] = p53 small molecule agonists, cell-based qHTS assay with human liver microsomes: qHTS cell viability counter screen (AID 1963579); also: nearly all actives have a fitted effect of over 45% in size
Procedure, shortened: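 Seed p53RE-bla cells at 4,000 per well; incubate 5 h at 37 C; add compound, human liver microsomes and NADPH; incubate 16 h at 37 C; add CellTiter-Glo; after 30 min at room temperature, read luminescence.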

[6] = p53 small molecule agonists, cell-based qHTS assay with rat liver microsomes: qHTS cell viability counter screen (AID 1963580); also: nearly all actives have a fitted effect of over 45% in size
Procedure, shortened: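 Counter screen for cytotoxicity under metabolic activation: rat liver microsomes and NADPH, 0.5 mg/mL final each, added with compounds to p53RE-bla HCT-116 cells; 16 h at 37 C, then ATP luminescence read.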

[7] = p53 small molecule agonists, cell-based qHTS assay: qHTS cell viability counter screen (AID 1963581); also: nearly all actives have a fitted effect of over 45% in size
Procedure, shortened: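 Viability was counter-screened in parallel with the p53 agonist reporter by measuring intracellular ATP luminescence in the same HCT-116 p53RE-bla wells after 16 h compound treatment at 37 C.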

[8] = molecular target: 5-hydroxytryptamine receptor 2A (Homo sapiens) (UniProt P28223); assay: 5-hydroxytryptamine receptor 2A (HTR2A) small molecule antagonists, cell-based qHTS assay (AID 1963586); also: nearly all actives have a fitted effect of over 45% in size; also: potency is read from the fitted curve at half-maximal effect
Sequence of 5-hydroxytryptamine receptor 2A (Homo sapiens) (P28223 whole entry, looked up): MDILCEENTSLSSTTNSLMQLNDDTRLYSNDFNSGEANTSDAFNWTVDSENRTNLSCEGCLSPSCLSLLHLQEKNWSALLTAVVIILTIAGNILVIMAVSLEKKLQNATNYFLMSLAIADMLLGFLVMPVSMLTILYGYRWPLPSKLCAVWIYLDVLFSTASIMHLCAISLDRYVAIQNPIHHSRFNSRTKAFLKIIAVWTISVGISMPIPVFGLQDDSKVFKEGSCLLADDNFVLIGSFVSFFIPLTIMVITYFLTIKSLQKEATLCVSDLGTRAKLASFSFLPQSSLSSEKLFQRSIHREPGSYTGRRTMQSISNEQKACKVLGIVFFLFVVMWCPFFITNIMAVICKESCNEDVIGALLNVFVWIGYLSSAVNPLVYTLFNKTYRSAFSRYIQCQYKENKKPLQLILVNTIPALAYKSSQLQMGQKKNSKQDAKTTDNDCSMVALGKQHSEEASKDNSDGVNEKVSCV
Procedure, shortened: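 CHO cells stably expressing human HTR2A were plated for 18 h at 37 C, then loaded with calcium dye for 1 h. Compounds were preincubated 5 min at room temperature before DOI (4 nM solution) was added. Kinetic fluorescence was read for 3 min.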

[9] = molecular target: 5-hydroxytryptamine receptor 2A (Homo sapiens) (UniProt P28223); assay: 5-hydroxytryptamine receptor 2A (HTR2A) small molecule agonists, cell-based qHTS assay (AID 1963587); also: nearly all actives have a fitted effect of over 30% in size; also: potency is read from the fitted curve at half-maximal effect
Procedure, shortened: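 HTR2A-CHO cells, plated 18 h at 37 C/5% CO2, dye-loaded 1 h at 37 C; compounds in DMSO added by pin tool (agonist mode). Intracellular calcium flux read as kinetic fluorescence on FDSS over 2 min at 1 s intervals.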

[10] = molecular target: Muscarinic acetylcholine receptor M1 (Homo sapiens) (UniProt P11229); assay: Cholinergic receptor muscarinic 1 (CHRM1) small molecule antagonists, cell-based qHTS assay (AID 1963588); also: nearly all actives have a fitted effect of over 40% in size
Sequence of Muscarinic acetylcholine receptor M1 (Homo sapiens) (P11229 whole entry, looked up): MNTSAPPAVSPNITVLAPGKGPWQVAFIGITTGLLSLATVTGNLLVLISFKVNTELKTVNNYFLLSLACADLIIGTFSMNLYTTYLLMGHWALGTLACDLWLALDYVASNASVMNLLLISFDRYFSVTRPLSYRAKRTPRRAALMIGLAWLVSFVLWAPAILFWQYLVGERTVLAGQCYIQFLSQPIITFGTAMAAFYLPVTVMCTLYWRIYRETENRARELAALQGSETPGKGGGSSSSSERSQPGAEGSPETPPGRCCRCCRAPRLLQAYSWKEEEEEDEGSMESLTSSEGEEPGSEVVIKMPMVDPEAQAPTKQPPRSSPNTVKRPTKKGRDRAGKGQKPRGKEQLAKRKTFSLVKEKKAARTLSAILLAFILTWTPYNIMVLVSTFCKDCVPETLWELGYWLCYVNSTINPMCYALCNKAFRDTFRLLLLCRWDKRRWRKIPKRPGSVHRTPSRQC
Procedure, shortened: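 Compounds were tested at 15 concentrations in three independent runs. Dye-loaded CHRM1-CHO cells were exposed 5 min at room temperature before stimulation by acetylcholine added at 50nM. Intracellular calcium was read kinetically on FDSS for 3 min.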

[11] = molecular target: Muscarinic acetylcholine receptor M1 (Homo sapiens) (UniProt P11229); assay: Cholinergic receptor muscarinic 1 (CHRM1) small molecule agonists, cell-based qHTS assay (AID 1963589); also: nearly all actives have a fitted effect of over 35% in size
Procedure, shortened: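 Cells were plated and incubated 18 h at 37 C/5% CO2, loaded with calcium dye for 1 h at 37 C, then treated with compounds in DMSO. Fluorescence was recorded kinetically at 1 sec intervals.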

[12] = cAMP Responsive Elements (CRE) small molecule agonists, cell-based qHTS assay (AID 1963590)
Procedure, shortened: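 Cells carrying a CRE-driven beta-lactamase reporter (HEK 293T) are seeded, incubated overnight (18 h), and treated with test compounds for 3 h at 37 C; reporter activity is then detected with a FRET substrate after 2 h at room temperature.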

[13] = cAMP Responsive Elements (CRE) small molecule antagonists, cell-based qHTS assay (AID 1963591; active = well fitted inhibition curve with a large enough effect in the signal ratio in the repeat runs, not every such curve was filed as active; the % refers to the signal ratio)
Procedure, shortened: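 Cells (CRE-bla HEK 293T, DMEM with 10% dialyzed FBS and 25 mM HEPES) are seeded and incubated 18 h. Compounds are added with NKH477 agonist at 0.25 uM final for 3 h, then FRET substrate for 2 h.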

[14] = molecular target: Beta-2 adrenergic receptor (Homo sapiens) (UniProt P07550); assay: Adrenergic beta2 receptor (ADRB2) small molecule antagonists, cell-based qHTS assay (AID 1963592); also: nearly all actives have a fitted effect of over 50% in size; also: potency is read from the fitted curve at half-maximal effect; as to activity change, negative = inhibition: series mostly up to about 92 µM
Sequence of Beta-2 adrenergic receptor (Homo sapiens) (P07550 whole entry, looked up): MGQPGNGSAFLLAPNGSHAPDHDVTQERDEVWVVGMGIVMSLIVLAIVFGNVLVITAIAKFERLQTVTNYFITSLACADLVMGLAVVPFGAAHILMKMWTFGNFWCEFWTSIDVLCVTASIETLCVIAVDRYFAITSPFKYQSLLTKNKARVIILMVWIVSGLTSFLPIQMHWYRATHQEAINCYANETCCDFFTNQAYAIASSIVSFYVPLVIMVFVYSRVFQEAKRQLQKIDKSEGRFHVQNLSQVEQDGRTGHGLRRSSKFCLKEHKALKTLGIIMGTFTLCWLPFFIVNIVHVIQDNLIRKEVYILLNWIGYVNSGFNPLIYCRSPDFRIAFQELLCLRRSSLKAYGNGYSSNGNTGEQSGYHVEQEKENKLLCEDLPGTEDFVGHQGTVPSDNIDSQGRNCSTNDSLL
Procedure, shortened: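 Assay format: CHO-ADRB2 cells, 18-20hr seeding at 37C/5% CO2, then compound plus 1nM isoproterenol agonist mix for 0.5hr RT. Homogeneous time-resolved fluorescence cAMP detection after 1hr, expressed as 665/615 nm ratio.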

[15] = molecular target: Beta-2 adrenergic receptor (Homo sapiens) (UniProt P07550); assay: Adrenergic beta2 receptor (ADRB2) small molecule agonists, cell-based qHTS assay (AID 1963593);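 also: CHO cells stably overexpressing human ADRB2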
Procedure, shortened: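 CHO cells stably over-expressing ADRB2 were plated overnight at 37C, then dosed with compounds plus a stimulation mix containing 100uM IBMX and 25uM Ro-20-1724 for 0.5hr at room temperature. cAMP was measured by HTRF competition, 1hr.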

[16] = molecular target: D(2) dopamine receptor (Homo sapiens) (UniProt P14416); assay: Dopamine D2 receptor (DRD2) small molecule agonists, cell-based qHTS assay (AID 1963594); also: nearly all actives have a fitted effect of over 35% in size
Sequence of D(2) dopamine receptor (Homo sapiens) (P14416 whole entry, looked up): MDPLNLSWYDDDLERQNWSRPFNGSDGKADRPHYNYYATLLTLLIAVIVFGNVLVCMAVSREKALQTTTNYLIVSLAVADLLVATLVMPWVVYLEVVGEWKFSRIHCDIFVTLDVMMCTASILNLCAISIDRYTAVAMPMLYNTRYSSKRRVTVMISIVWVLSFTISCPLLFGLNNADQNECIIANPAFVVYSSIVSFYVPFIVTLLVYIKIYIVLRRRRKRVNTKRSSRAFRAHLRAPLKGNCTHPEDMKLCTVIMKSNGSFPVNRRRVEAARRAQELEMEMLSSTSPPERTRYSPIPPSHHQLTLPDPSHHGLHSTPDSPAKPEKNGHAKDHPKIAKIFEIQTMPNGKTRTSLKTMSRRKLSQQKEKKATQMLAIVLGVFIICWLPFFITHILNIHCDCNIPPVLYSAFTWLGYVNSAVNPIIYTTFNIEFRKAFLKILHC
Procedure, shortened: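 HEK293 cells stably expressing DRD2 were cultured 24 h at 37 C, then given Ro20-1724 (0.1 mM final) and compounds for 10 min at room temperature. NKH477 (200nM) was then added for 30 min. cAMP was read by HTRF.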

[17] = molecular target: D(2) dopamine receptor (Homo sapiens) (UniProt P14416); assay: Dopamine D2 receptor (DRD2) small molecule antagonists, cell-based qHTS assay (AID 1963595; active = well fitted inhibition curve with a large enough effect in the signal ratio in the repeat runs, with a control signal flat; the % refers to the signal ratio)
Procedure, shortened: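 Stable D2 receptor HEK293 line, 24 h after seeding. Compound preincubated 10 min, then quinpirole (12 nM) with forskolin analogue NKH477 (200 nM), 30 min, room temperature. Detection by time-resolved FRET of cAMP.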

[18] = p53 small molecule agonists, cell-based qHTS assay with rat liver microsomes (AID 1963578)
Procedure, shortened: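 Fluorescence from a beta-lactamase reporter under a p53 response element was measured after cells had been incubated 16 h at 37 C with test compound and rat liver microsomes plus NADPH (0.5 mg/mL final each).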

[19] = p53 small molecule agonists, cell-based qHTS assay (AID 1963582; active = well fitted activation curve with a large enough effect in the signal ratio in the repeat runs, not every such curve was filed as active; the % refers to the signal ratio)
Procedure, shortened: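 Cells carrying a p53-responsive bla reporter are treated with test compounds for 16 h at 37 C; beta-lactamase activity is then detected with LiveBLAzer B/G FRET substrate after 2 h at room temperature.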

[20] = p53 small molecule agonists, cell-based qHTS assay with human liver microsomes (AID 1963577)
Procedure, shortened: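 Cells carrying a p53-responsive bla reporter were rested 5 h (37 C, 5% CO2) before compound transfer. Human liver microsomes plus NADPH, 0.5 mg/mL final apiece, supplied metabolism during the 16 h 37 C exposure.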
% is scaled to controls: 0 for no effect and ±100 for the full control effect.

O=S1(=O)CCCC1
inactive: Potency [1] | Potency [2] | Potency [3] | Potency [4] | Potency [5] | Potency [6] | Potency [7] | Potency [8] | Potency [9] | Potency [10] | Potency [11] | Potency [12] | Potency [13] | Potency [14] | Potency [15] | Potency [16] | Potency [17]

CC1(CN2CCC(n3c(=O)[nH]c4ccccc43)CC2)OCc2ccccc2-n2cccc21 (centres undefined)
active: Potency [1] 29.8 µM | Potency [8] 1.83 µM | Potency [14] 29.8 µM
inactive: Potency [2] | Potency [3] | Potency [4] | Potency [18] | Potency [5] | Potency [6] | Potency [7] | Potency [9] | Potency [10] | Potency [11] | Potency [13] | Potency [16] | Potency [17]

CCCC(C)CC (centres undefined)
inactive: Potency [1] | Potency [2] | Potency [3] | Potency [4] | Potency [18] | Potency [5] | Potency [6] | Potency [7] | Potency [19] | Potency [8] | Potency [9] | Potency [11] | Potency [12] | Potency [13] | Potency [14] | Potency [16]

CCn1nc(C)c2c1C(=O)NCC(c1ccc(O)cc1)=N2
inactive: Potency [1] | Potency [2] | Potency [3] | Potency [4] | Potency [18] | Potency [5] | Potency [6] | Potency [19] | Potency [8] | Potency [9] | Potency [10] | Potency [11] | Potency [12] | Potency [14] | Potency [15] | Potency [16]

CC(=O)c1ccc2c(c1)[C@H](NC(=O)c1ccc(F)cc1)[C@@H](O)C(C)(C)O2
inactive: Potency [1] | Potency [2] | Potency [3] | Potency [4] | Potency [18] | Potency [5] | Potency [6] | Potency [7] | Potency [19] | Potency [8] | Potency [9] | Potency [10] | Potency [11] | Potency [12] | Potency [13] | Potency [14] | Potency [16] | Potency [17]

CC(C)c1ccc(O)c(C(C)C)c1
inactive: Potency [1] | Potency [3] | Potency [4] | Potency [20] | Potency [18] | Potency [6] | Potency [7] | Potency [10] | Potency [11] | Potency [14] | Potency [16] | Potency [17]
active: Potency [2] 68.6 µM | Potency [9] 54.9 µM

CC1(C)CCC(C)(C)c2cc(C(=O)Nc3ccc(C(=O)O)cc3)ccc21
inactive: Potency [1] | Potency [2] | Potency [3] | Potency [4] | Potency [20] | Potency [18] | Potency [11] | Potency [14] | Potency [16] | Potency [17]

CCCCCCCCCCCCCCCCN(C)C
inactive: activity change, negative = cytotoxicity [1] 3.36% [at 8.39 µM] | activity, positive = activation [2] -0.511% [at 8.39 µM] | activation [3] 5.47% [at 6.97 µM] | activation [4] -0.794% [at 5.23 µM] | activation [18] -0.0918% [at 5.99 µM] | activity change, negative = cytotoxicity [5] -6.23% [at 5.99 µM] | activity change, negative = cytotoxicity [6] 1.34% [at 5.99 µM] | activity change, negative = cytotoxicity [7] 8.26% [at 5.99 µM] | activation [19] 9.5% [at 5.99 µM] | activity, negative = inhibition [8] -3.75% [at 5.62 µM] | activation [9] 3.51% [at 7.02 µM] | activity, negative = inhibition [10] 5.3% [at 5.58 µM] | activation [11] 0.295% [at 6.97 µM] | activation [12] -1.13% [at 8.39 µM] | activity change, negative = inhibition [13] 1.36% [at 8.39 µM] | activity change, negative = inhibition [14] -8.88% [at 8.39 µM] | activation [16] -3.52% [at 8.39 µM] | activity change, negative = inhibition [17] -3.89% [at 8.38 µM]

Fc1ccccc1[C@@H](F)COC1CCC(Nc2ncnc3[nH]ncc23)CC1 (some centres undefined)
inactive: Potency [1] | Potency [2] | Potency [3] | Potency [4] | Potency [20] | Potency [18] | Potency [7] | Potency [9] | Potency [14] | Potency [15] | Potency [16] | Potency [17]

c1cc(CCCc2ccncc2)ccn1
inactive: Potency [1] | Potency [2] | Potency [3] | Potency [4] | Potency [5] | Potency [6] | Potency [7] | Potency [8] | Potency [9] | Potency [10] | Potency [11] | Potency [12] | Potency [13] | Potency [14] | Potency [15] | Potency [16] | Potency [17]

CCCCCCCCCCC=O
inactive: Potency [1] | Potency [2] | Potency [3] | Potency [4] | Potency [5] | Potency [6] | Potency [7] | Potency [8] | Potency [9] | Potency [10] | Potency [11] | Potency [12] | Potency [13] | Potency [14] | Potency [15] | Potency [16] | Potency [17]

CC(O)C1CCCCC1 (centres undefined)
inactive: Potency [1] | Potency [2] | Potency [3] | Potency [4] | Potency [5] | Potency [6] | Potency [7] | Potency [8] | Potency [9] | Potency [10] | Potency [11] | Potency [12] | Potency [13] | Potency [14] | Potency [16] | Potency [17]

Cc1cc2nc(N)sc2cc1C
inactive: Potency [1] | Potency [2] | Potency [3] | Potency [4] | Potency [5] | Potency [6] | Potency [7] | Potency [19] | Potency [8] | Potency [9] | Potency [10] | Potency [11] | Potency [12] | Potency [15] | Potency [16] | Potency [17]

CO[Si](C)(OC)OC
inactive: Potency [1] | Potency [2] | Potency [3] | Potency [4] | Potency [5] | Potency [6] | Potency [7] | Potency [8] | Potency [9] | Potency [10] | Potency [11] | Potency [12] | Potency [13] | Potency [14] | Potency [16] | Potency [17]
